In PubChem BioAssay (NCI):
The panel holds about 83,000 compounds, 20% with a hit somewhere; the sample as a whole holds those more often.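 Method: cells in 96-well plates; compound added at one concentration; 48 h incubation; percent growth measured; values under 10 scored active.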 Unmarked numbers belong to inactive results. The source made the active and inactive calls.

Columns and labels:
Test in all cases: NCI-60 one-dose screen, 48 h (100 = growth as untreated, 0 = no growth, -100 = all killed)
Conditions in all cases: 10 µM unless noted
HT29 colon = test system: HT29 colon
SNB-75 CNS = test system: SNB-75 CNS
SNB-19 CNS = test system: SNB-19 CNS
U251 CNS = test system: U251 CNS
PC-3 prostate = test system: PC-3 prostate
SK-MEL-5 melanoma = test system: SK-MEL-5 melanoma
UACC-62 melanoma = test system: UACC-62 melanoma
LOX IMVI melanoma = test system: LOX IMVI melanoma
SK-MEL-28 melanoma = test system: SK-MEL-28 melanoma
SK-MEL-2 melanoma = test system: SK-MEL-2 melanoma
SN12C renal = test system: SN12C renal
UO-31 renal = test system: UO-31 renal
TK-10 renal = test system: TK-10 renal
ACHN renal = test system: ACHN renal
CAKI-1 renal = test system: CAKI-1 renal
CCRF-CEM leukemia = test system: CCRF-CEM leukemia
MOLT-4 leukemia = test system: MOLT-4 leukemia
SR leukemia = test system: SR leukemia
A498 renal = test system: A498 renal
EKVX NSCLC = test system: EKVX NSCLC

Row | Compound | growth (HT29 colon) | growth (SNB-75 CNS) | growth (SNB-19 CNS) | growth (U251 CNS) | growth (PC-3 prostate) | growth (SK-MEL-5 melanoma) | growth (UACC-62 melanoma) | growth (LOX IMVI melanoma) | growth (SK-MEL-28 melanoma) | growth (SK-MEL-2 melanoma) | growth (SN12C renal) | growth (UO-31 renal) [%] | growth (TK-10 renal) [%] | growth (ACHN renal) | growth (CAKI-1 renal) | growth (CCRF-CEM leukemia) | growth (MOLT-4 leukemia) | growth (SR leukemia) | growth (A498 renal) | growth (EKVX NSCLC) [%]
1 | COc1ccc(-c2noc(N)c2-c2cc(OC)c3c(c2)OCO3)cc1 | 7.22% (active) | 3.98% (active) | 53.5% | 10.7% | 31.1% | 21.2% | 44.1% | 29.7% | 51.8% | -1.35% (active) | 35.8% | 52.2 | 39 | 40.8% | 32.7% | 5.26% (active) | 18.4% | -25.8% (active) | – | –
2 | C=C1c2c(C)nn(-c3ccc(C#CCOC4OC(CO)C(O)C(O)C4O)cc3)c2N(C)C23C[C@H]1C1(C)c4c(C)nn(-c5ccc(C#CCOC6OC(CO)C(O)C(O)C6O)cc5)c4N(C)C(C)(C[C@H]12)C3 (stereo partly drawn) | 8.04% (active) | 6.04% (active) | 2.15% (active) | -35% (active) | -26.1% (active) | -74.7% (active) | -36.7% (active) | -42.4% (active) | 5.91% (active) | -43.5% (active) | 8.29% (active) | 21.1 | – | 27.7% | -29.8% (active) | -30.2% (active) | -14.9% (active) | 6.31% (active) | 4.38% (active) | –
3 | COc1cccc(C2C(C#N)=C(N)Oc3cc(OC)ccc32)c1 (stereo not drawn) | -21.2% (active) | 46.1% | 44.1% | 3.36% (active) | -2.64% (active) | -4.55% (active) | 30.9% | 13.2% | 56.2% | 19.8% | 24.9% | 41.6 | 50.6 | 29.7% | 20.6% | -1.19% (active) | 1.42% (active) | -30.3% (active) | – | –
4 | N#CCCN(CCO)c1ccccc1 | 93.7% | 100% | 101% | 101% | 86.7% | 99.9% | 103% | 107% | 108% | 101% | 97.6% | 89.5 | 93.7 | 106% | – | – | – | 86.3% | 96.4% | –
5 | COC(=O)[C@]1(CCSC)N[C@H](c2cn(-c3ccccc3)nc2C)[C@@H]2C(=O)N(c3ccccc3)C(=O)[C@@H]21 | 103% | 86% | 109% | 105% | 101% | 101% | 102% | 96.1% | 109% | 121% | 103% | 90.9 | – | 113% | 101% | – | – | – | 93% | –
6 | COc1ccc(-n2nnc(C(=O)O)c2-c2cc(OC)c(OC)c(OC)c2)cc1 | 97.2% | 95.5% | 104% | 95.9% | 106% | 104% | 109% | 94.9% | 104% | 95% | 105% | 110 | 93.2 | 105% | 102% | 105% | 94% | 85.4% | – | –
7 | CSc1nc2c(c(=O)[nH]1)C(c1ccc(Cl)cc1)C1=C(N2)/C(=C/c2ccc(Cl)cc2)CNC1 (stereo not drawn) | -36.6% (active) | 51.9% | 46.8% | -16.1% (active) | 42% | 77.1% | 89.2% | -61.3% (active) | 87.9% | 78.4% | 39.7% | 16.8 | 78.9 | 72.5% | 76.8% | – | 18.7% | -16.2% (active) | 18.3% | –
8 | CCOC(Cc1c(N)[nH]c(=S)[nH]c1=O)OCC | 99.2% | 96.7% | 106% | 103% | 95.3% | 95.5% | 104% | 95.3% | 102% | 124% | 110% | – | – | 94.9% | – | – | 88% | 90.8% | 104% | –
9 | COc1ccc2[nH]cc(/C=C3/C(=O)Nc4ccc(Cl)cc43)c2c1 | 17.5% | -1.24% (active) | 70.7% | 38% | 64.6% | 55.2% | 51.8% | 17.7% | 81.1% | – | 76.6% | 65.7 | 22.2 | 18.2% | 26.6% | 44.3% | 39.9% | 2.51% (active) | 67.7% | 46.2
10 | O=C(Nc1ccc(OCc2nnc(-c3ccccc3)o2)c(F)c1)Nc1ccc(Cl)c(C(F)(F)F)c1 | 9.92% (active) | 40.2% | 29.9% | 7.14% (active) | -16.2% (active) | 4.6% (active) | 27.4% | 7.41% (active) | 49.2% | 16.2% | 16.1% | – | 33.7 | 9.47% (active) | 16.4% | 18.9% | 13.7% | 0.0728% (active) | 18% | –
11 | COc1cccc(CCC2C(=O)CCCC2=O)c1 | 111% | 108% | 96.8% | 109% | 104% | 104% | 103% | 117% | 119% | – | 106% | 84.3 | 115 | 103% | 106% | 102% | 92.1% | 99.1% | 131% | 116
12 | OC(CCC(O)(c1ccccc1)c1ccccc1)(c1ccccc1)c1ccccc1 | 78.4% | 83.9% | 106% | 87.7% | 24.4% | 90.6% | 62.2% | 71.4% | 112% | 97.5% | 88% | 74.7 | 107 | 100% | 44.4% | 33.5% | 18.5% | 79.6% | 60.2% | –
13 | Nc1ccc2c3c(cccc13)-c1ccccc1-2 | 108% | 74.2% | 97.7% | 94.9% | 73% | 98.4% | 84.7% | 91.7% | 110% | 105% | 55.8% | 32.3 | – | 95.2% | 69.4% | 25.1% | 32.4% | 93.1% | 85.9% | –
14 | O=C(OCCBr)c1ccc(Cl)c([N+](=O)[O-])c1 | 45.4% | 104% | 38.9% | -31.7% (active) | 70% | 113% | 104% | 91.1% | 60% | 94.1% | 102% | 88.9 | 106 | 104% | – | – | 83.7% | 86.5% | 97.6% | –
15 | COC(=O)[C@]1(CCSC)N[C@H](c2cn(-c3ccccc3)nc2C)[C@@H]2C(=O)N(c3ccc(C)cc3)C(=O)[C@@H]21 | 99.7% | 93.3% | 97.8% | 95.7% | 98.1% | 115% | 102% | 97.9% | 109% | 101% | 101% | 77.5 | – | 90.7% | 93.9% | – | – | – | 77.2% | –
16 | COc1ccc(-c2cnnn2-c2cc(OC)c3c(c2)OCO3)cc1 | 1.26% (active) | 23.1% | 39.4% | 3.74% (active) | 4.25% (active) | 18.1% | 26.8% | 17.8% | 55% | 22.4% | 36.8% | 50 | 40 | 38.8% | 29.6% | 0.869% (active) | 4.11% (active) | -30.4% (active) | – | –
17 | COc1cc(/C=C2\CCC/C(=C\c3ccc(OCC4CO4)c(OC)c3)C2=O)ccc1OCC1CO1 (stereo not drawn) | -15% (active) | 51.4% | 63.4% | 12.7% | 50.7% | 18.4% | 3.6% (active) | -59.9% (active) | 14.8% | 49.7% | 23.8% | 47.6 | 58.5 | 30.2% | 72.2% | 1.96% (active) | -12.6% (active) | -3.1% (active) | 63.9% | –
